Assays:
Experiment in all cases: DAPPL (digital affinity profiling via proximity ligation, sequencing); 10 mM Tris-HCl pH 7.5, 50 mM NaCl, 1 mM DTT, 4% glycerol, room temperature, 30 min; GST-TFs on glutathione beads, 16-mer random dsDNA library, 0.1% formaldehyde crosslink after washing; high values mean tight binding
Conditions in all cases: protein: recombinant; tags: N-terminal GST; dsDNA, one strand shown
[1] = target: ETV5 (Homo sapiens, UniProt P41161 1-510)
Method in brief: (§1)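 Sequencing on an Illumina NextSeq500 followed washing, crosslinking with 0.1% formaldehyde, proximity ligation (BsaI/T4 ligase, 1 h, 37 °C) and PCR amplification of pools that had been incubated for 30 min at room temperature with 200 nmole of a random double-stranded 16-mer DNA library in Tris/NaCl/DTT/glycerol buffer. Each pool held DNA-barcoded human transcription factors, expressed in yeast as GST fusions and captured on glutathione beads, plus a tag-only sample. Binding signal is a hexamer's read frequency for a factor divided by its frequency in the tag-only sample.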

[2] = target: T1, SPIC (Homo sapiens, UniProt Q8N5J4 1-248)
T1 sequence: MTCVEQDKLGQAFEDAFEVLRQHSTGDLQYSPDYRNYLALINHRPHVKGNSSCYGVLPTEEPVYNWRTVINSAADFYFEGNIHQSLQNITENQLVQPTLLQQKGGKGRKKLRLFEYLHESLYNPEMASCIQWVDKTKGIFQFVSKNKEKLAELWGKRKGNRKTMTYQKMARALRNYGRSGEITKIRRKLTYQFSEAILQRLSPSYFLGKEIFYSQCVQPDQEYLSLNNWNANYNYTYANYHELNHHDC
Method in brief: as §1

[3] = target: ELF4 (Homo sapiens, UniProt Q99607 1-663)
Method in brief: as §1

[4] = target: T2, ELK4 (Homo sapiens, UniProt P28324-2 1-405)
T2 sequence: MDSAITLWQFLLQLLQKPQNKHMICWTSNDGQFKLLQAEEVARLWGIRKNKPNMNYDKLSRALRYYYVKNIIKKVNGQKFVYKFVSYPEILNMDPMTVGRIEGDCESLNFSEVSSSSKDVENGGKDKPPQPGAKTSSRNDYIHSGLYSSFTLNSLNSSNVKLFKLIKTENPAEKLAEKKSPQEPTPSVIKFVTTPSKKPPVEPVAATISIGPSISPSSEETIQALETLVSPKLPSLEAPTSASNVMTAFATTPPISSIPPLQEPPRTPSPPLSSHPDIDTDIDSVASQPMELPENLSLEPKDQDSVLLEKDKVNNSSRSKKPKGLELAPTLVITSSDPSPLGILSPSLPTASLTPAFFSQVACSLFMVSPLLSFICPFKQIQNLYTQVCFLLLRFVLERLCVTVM
Method in brief: as §1

[5] = target: T3, ETV2 (Homo sapiens, UniProt O00321 1-342)
T3 sequence: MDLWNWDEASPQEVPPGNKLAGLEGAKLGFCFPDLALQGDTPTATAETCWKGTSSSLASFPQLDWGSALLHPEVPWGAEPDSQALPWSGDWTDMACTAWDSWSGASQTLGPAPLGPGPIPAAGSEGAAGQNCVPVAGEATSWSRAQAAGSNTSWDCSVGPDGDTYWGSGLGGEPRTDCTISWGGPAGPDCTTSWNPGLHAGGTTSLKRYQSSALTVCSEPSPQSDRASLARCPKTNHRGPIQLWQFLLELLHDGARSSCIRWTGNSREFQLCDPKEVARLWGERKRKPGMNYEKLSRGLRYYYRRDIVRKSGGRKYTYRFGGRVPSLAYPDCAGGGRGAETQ
Method in brief: as §1

[6] = target: ETV1 (Homo sapiens, UniProt P50549 1-477)
Method in brief: as §1

[7] = target: T4, ERF (Homo sapiens, UniProt P50548 1-548)
T4 sequence: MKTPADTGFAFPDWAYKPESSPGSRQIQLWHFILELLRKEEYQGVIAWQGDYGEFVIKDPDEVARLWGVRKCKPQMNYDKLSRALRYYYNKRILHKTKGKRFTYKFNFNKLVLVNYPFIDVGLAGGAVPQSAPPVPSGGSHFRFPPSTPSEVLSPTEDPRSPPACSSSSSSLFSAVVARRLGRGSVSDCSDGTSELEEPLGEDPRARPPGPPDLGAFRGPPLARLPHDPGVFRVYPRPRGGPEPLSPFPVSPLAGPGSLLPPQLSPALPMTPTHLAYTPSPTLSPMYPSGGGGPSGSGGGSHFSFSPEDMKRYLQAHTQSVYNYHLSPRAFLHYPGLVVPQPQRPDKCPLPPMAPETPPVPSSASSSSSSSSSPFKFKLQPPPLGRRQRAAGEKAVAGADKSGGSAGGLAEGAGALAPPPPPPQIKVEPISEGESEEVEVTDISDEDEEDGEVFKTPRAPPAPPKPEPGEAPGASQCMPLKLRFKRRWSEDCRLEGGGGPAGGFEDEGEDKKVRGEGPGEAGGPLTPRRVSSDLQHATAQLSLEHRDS
Method in brief: as §1

[8] = target: T5, ETV3L (Homo sapiens, UniProt Q6ZN32 1-361)
T5 sequence: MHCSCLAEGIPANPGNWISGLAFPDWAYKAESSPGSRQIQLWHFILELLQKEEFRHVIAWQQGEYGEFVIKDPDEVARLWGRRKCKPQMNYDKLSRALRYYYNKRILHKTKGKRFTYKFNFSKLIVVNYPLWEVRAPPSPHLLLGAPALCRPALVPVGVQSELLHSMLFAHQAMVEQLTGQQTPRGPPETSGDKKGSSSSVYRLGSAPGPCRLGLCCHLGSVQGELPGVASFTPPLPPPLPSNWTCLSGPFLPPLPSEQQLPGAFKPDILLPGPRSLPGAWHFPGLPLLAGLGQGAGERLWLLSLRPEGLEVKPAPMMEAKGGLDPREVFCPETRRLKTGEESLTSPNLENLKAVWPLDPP
Method in brief: as §1

[9] = target: T6, ETS2 (Homo sapiens, UniProt P15036 1-469)
T6 sequence: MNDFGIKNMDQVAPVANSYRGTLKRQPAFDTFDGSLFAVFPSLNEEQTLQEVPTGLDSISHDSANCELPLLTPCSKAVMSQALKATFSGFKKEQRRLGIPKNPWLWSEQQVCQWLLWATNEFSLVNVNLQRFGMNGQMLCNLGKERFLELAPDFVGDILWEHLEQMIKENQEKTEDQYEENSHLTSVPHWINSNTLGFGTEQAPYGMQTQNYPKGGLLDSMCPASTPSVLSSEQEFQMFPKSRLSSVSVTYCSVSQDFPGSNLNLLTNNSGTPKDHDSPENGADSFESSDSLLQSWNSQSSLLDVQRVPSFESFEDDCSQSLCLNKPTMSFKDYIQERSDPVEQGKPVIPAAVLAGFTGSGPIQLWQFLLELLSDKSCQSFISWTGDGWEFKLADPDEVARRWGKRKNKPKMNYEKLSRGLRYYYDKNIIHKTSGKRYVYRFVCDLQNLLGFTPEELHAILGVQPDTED
Method in brief: as §1

[10] = target: T7, SPDEF (Homo sapiens, UniProt O95238 1-335)
T7 sequence: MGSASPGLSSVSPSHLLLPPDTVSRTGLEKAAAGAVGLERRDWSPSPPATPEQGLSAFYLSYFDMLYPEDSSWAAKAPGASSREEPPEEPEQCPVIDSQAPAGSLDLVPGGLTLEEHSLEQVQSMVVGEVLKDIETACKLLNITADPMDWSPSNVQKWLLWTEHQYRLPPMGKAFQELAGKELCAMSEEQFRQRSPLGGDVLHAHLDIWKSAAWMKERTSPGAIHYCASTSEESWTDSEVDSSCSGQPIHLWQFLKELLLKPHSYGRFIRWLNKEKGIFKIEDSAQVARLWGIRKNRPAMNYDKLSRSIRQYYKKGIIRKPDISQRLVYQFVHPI
Method in brief: as §1

[11] = target: T8, ETV7 (Homo sapiens, UniProt Q9Y603 1-341)
T8 sequence: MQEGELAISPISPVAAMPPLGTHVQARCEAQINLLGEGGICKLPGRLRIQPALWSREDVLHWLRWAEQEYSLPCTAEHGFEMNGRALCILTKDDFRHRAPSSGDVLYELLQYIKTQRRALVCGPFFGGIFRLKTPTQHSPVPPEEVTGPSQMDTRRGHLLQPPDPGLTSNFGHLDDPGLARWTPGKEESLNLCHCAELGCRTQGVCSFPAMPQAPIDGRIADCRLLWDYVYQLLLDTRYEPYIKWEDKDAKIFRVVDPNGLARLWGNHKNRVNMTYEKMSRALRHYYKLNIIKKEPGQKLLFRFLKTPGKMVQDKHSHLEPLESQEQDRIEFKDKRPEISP
Method in brief: as §1

[12] = target: T9, ELF5 (Homo sapiens, UniProt Q9UKW6-2 1-255)
T9 sequence: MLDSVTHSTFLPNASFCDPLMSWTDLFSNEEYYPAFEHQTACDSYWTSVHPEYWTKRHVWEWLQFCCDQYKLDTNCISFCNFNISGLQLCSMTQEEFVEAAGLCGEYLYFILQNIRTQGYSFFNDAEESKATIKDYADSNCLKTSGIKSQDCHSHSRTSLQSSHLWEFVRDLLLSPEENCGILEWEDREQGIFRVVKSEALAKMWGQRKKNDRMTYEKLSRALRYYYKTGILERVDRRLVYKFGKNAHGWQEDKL
Method in brief: as §1

[13] = target: T10, ETV3 (Homo sapiens, UniProt P41162-2 1-143)
T10 sequence: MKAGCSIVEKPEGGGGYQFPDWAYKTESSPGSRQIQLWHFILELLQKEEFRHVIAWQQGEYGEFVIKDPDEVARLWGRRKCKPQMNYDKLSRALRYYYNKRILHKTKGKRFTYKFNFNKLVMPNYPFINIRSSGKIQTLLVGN
Method in brief: as §1

[14] = target: ETV6 (Homo sapiens, UniProt P41212 1-452)
Method in brief: as §1

[15] = target: T11, FEV (Homo sapiens, UniProt Q99581 1-238)
T11 sequence: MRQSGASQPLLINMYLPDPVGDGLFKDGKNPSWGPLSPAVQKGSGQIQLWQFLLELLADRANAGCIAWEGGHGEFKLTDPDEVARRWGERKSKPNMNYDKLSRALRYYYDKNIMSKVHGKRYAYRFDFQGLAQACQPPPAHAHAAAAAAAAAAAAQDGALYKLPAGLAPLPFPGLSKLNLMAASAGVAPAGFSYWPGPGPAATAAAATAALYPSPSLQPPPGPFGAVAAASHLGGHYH
Method in brief: as §1

Sequence of ELF4 (Q99607 whole entry): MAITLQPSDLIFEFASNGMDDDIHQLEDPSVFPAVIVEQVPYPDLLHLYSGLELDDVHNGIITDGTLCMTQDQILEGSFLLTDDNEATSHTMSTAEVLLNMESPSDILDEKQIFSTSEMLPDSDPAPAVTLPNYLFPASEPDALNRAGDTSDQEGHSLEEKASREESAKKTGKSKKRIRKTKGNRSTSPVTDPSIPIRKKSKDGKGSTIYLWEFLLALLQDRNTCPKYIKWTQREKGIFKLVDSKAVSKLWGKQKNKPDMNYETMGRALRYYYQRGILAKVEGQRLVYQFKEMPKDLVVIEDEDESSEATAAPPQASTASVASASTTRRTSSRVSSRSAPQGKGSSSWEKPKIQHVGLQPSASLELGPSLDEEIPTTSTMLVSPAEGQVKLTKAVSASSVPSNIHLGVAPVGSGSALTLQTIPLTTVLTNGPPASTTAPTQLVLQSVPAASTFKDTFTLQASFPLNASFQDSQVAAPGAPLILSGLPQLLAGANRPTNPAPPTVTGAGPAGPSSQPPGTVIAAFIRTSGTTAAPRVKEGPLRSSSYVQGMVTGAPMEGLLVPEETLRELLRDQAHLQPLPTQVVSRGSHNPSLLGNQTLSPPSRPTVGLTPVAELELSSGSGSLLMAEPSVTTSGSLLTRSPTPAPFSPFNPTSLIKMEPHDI
Sequence of ETV6 (P41212 whole entry): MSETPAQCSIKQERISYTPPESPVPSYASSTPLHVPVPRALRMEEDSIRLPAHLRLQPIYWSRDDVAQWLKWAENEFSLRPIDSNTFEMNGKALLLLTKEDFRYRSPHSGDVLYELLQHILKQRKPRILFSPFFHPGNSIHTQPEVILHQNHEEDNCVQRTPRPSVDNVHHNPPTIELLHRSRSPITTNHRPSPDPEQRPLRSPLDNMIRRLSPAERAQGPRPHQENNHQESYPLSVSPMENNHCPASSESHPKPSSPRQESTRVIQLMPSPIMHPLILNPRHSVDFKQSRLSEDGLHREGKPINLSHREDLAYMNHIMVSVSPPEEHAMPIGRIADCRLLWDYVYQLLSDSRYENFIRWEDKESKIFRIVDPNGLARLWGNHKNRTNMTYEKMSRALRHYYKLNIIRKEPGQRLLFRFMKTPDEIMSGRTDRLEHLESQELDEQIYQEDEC
Sequence of ETV5 (P41161 whole entry, the tested form may be a part): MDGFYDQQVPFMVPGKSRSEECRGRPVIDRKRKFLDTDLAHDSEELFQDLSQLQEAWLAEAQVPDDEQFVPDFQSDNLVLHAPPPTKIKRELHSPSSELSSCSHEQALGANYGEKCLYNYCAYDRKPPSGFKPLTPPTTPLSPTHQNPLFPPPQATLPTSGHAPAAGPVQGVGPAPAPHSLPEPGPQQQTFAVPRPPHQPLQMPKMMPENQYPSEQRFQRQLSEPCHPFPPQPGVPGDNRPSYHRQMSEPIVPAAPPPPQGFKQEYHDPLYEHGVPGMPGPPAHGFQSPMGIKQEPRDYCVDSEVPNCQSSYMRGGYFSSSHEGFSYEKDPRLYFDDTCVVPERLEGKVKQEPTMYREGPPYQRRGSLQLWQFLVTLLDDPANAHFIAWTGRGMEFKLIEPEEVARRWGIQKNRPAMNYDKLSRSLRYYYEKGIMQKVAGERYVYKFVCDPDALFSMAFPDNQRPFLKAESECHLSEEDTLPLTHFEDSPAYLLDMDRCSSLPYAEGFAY
Sequence of ETV1 (P50549 whole entry): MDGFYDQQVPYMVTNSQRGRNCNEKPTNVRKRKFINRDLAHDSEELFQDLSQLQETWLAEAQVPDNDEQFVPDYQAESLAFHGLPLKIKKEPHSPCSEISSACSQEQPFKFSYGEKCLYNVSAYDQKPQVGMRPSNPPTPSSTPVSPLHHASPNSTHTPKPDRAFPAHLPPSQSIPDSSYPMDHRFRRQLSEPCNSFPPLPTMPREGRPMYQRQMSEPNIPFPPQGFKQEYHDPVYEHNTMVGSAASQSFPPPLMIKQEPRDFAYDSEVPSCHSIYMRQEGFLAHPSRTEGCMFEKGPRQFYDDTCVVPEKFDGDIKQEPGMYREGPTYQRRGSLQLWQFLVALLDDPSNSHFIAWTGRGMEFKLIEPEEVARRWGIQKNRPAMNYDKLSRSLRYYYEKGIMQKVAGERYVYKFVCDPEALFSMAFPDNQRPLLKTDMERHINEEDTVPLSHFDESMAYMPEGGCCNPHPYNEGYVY

Sequence	binding signal [1]	binding signal [2]	binding signal [3]	binding signal [4]	binding signal [5]	binding signal [6]	binding signal [7]	binding signal [8]	binding signal [9]	binding signal [10]	binding signal [11]	binding signal [12]	binding signal [13]	binding signal [14]	binding signal [15]
CGTATG	1.09 fold enrichment (6-mer frequency, TF over GST control)	1.07 fold enrichment (6-mer frequency, TF over GST control)	1.04 fold enrichment (6-mer frequency, TF over GST control)	1 fold enrichment (6-mer frequency, TF over GST control)	1.09 fold enrichment (6-mer frequency, TF over GST control)	1.04 fold enrichment (6-mer frequency, TF over GST control)	1.02 fold enrichment (6-mer frequency, TF over GST control)	1.07 fold enrichment (6-mer frequency, TF over GST control)	1.11 fold enrichment (6-mer frequency, TF over GST control)	1.05 fold enrichment (6-mer frequency, TF over GST control)	1.03 fold enrichment (6-mer frequency, TF over GST control)	1.04 fold enrichment (6-mer frequency, TF over GST control)	1.13 fold enrichment (6-mer frequency, TF over GST control)	1.02 fold enrichment (6-mer frequency, TF over GST control)	
ACACTG	1.07 fold enrichment (6-mer frequency, TF over GST control)	1.3 fold enrichment (6-mer frequency, TF over GST control)	1.03 fold enrichment (6-mer frequency, TF over GST control)	1.14 fold enrichment (6-mer frequency, TF over GST control)	1.04 fold enrichment (6-mer frequency, TF over GST control)	1.15 fold enrichment (6-mer frequency, TF over GST control)	1.17 fold enrichment (6-mer frequency, TF over GST control)	1.11 fold enrichment (6-mer frequency, TF over GST control)	1.06 fold enrichment (6-mer frequency, TF over GST control)	1.05 fold enrichment (6-mer frequency, TF over GST control)	1.03 fold enrichment (6-mer frequency, TF over GST control)	1.05 fold enrichment (6-mer frequency, TF over GST control)	1.01 fold enrichment (6-mer frequency, TF over GST control)	1.04 fold enrichment (6-mer frequency, TF over GST control)	1.01 fold enrichment (6-mer frequency, TF over GST control)
